Bioassay records deposited in PubChem by National Center for Advancing Translational Sciences (NCATS).
VDR inhibitor = inhibitors of human vitamin D receptor. Potency, µM, for the others: max response, negative = inhibition, most hits filed as inhibitors. AID 504847. VDR-SRC2-3 peptide fluorescence polarization, 2 h. hit rate 0.93% among 400,000. P11473; further: on the % scale 0 is the no-effect control and ±100 the full control effect
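Two reagent solutions held at 4 deg C in the dark were dispensed, compounds pinned at 23 nl, and the mixture incubated 2 h at room temperature. Read-out: fluorescence polarization of VDR–SRC2-3 peptide binding.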
PKM2 act = PKM2 (human) enzyme activation; purified PKM2, Kinase-Glo ATP luminescence, activation; response scale: 0% is enzyme alone, no compound; Potency, µM (doses to about 57.5 µM), for the others: at the highest dose activation, usual class: activators; hit rate 0.34% among 260,000; further: on the % scale 0 is the no-effect control and ±100 the full control effect; nearly all actives have a fitted effect of over 55% in size
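Kinase-Glo luminescence reports ATP generated from ADP (0.1 mM) and PEP (0.5 mM) by purified hPK-M2 after 1 h at room temperature, pH 7.2 imidazole buffer; intermediate enzyme activity allows detecting inhibitors and activators.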
GLS inhibitor = inhibitors of human glutaminase (GLS); O94925; hit rate 0.21% among 410,000; GLS enzymatic activity, qHTS titration; Potency, µM (titrated, usually from 45.5 µM), inactives show at the top dose activity change, negative = inhibition, actives largely listed as inhibitors; further: on the % scale 0 is the no-effect control and ±100 the full control effect
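Coupled fluorescence readout: glutamate oxidase/HRP/Amplex Red detect glutamate formed by hKGA from L-glutamine (1 mM solution added). Buffer 45 mM KH2PO4 pH 8.2, 0.02% Tween-20; reads at t0 and 30 min RT.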
PLK1 PBD block = blocks phosphopeptide binding to human PLK1 polo-box domain; P53350; Plk1 PBD binding of FITC phosphopeptide, fluorescence polarization; Potency, µM, for the others: max response, negative = inhibition, most hits filed as inhibitors; hit rate 2.8% among 360,000; AID 720504; further: series mostly up to about 57 µM; on the % scale 0 is the no-effect control and ±100 the full control effect; nearly all actives have a fitted effect of over 65% in size
Target sequence (P53350 whole entry, looked up, the tested form may be a part): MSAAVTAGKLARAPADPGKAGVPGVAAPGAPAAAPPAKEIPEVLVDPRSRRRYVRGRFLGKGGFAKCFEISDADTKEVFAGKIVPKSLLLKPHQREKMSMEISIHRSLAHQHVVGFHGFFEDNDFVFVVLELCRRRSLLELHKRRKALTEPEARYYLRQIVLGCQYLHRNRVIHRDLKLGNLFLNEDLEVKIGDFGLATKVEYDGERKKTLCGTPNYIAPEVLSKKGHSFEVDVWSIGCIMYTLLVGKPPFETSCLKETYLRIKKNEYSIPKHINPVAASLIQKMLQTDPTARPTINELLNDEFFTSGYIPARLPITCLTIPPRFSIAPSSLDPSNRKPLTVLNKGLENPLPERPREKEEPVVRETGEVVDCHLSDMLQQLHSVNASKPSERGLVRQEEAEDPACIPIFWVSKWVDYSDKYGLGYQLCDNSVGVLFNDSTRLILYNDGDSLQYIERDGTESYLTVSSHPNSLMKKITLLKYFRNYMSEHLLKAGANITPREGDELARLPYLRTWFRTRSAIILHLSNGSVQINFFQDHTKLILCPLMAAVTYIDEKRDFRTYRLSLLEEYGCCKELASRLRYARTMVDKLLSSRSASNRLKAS
Mito fusion yeast = blocks mitochondrial division or promotes mitochondrial fusion | S. cerevisiae fusion-defective mutant growth rescue, CellTiterGlo 48 h | Potency, µM (top dose mostly 46.1 µM), without a hit: at the top dose growth rescue (activation), actives largely listed as activators | hit rate 0.23% among 320,000; further: % of control where 0% means no effect; nearly all actives have a fitted effect of over 45% in size
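Read-out: ATP-based luminescence (CellTiterGlo, 10 min ambient) reporting growth of fusion-defective ts yeast after 48 hours at 37C on glycerol/ethanol YPEG medium in the presence of compound.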
KAT2A inh = GCN5L2 (KAT2A) acetyltransferase inhibition; hit rate 0.21% among 390,000; Q92830; Potency, µM (highest dose often 58.9 µM), for inactives: at the top dose activity change, negative = inhibition, actives largely listed as inhibitors; GCN5L2 HAT assay, ThioGlo1 CoA-SH fluorescence; further: on the % scale 0 is the no-effect control and ±100 the full control effect
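Compounds, pin-transferred from DMSO stocks, meet 20nM GCN5L2 for 15 min before the reaction begins with H3(1-25) peptide (75uM) and acetyl-CoA (70uM). Thiol-reactive ThioGlo1 reports CoA release over 20 min at room temperature.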
The depositor's hits bear a star; u = inconclusive; x = no result shown; [ ] = dose if it differs, or a comment. Compounds with a hit are over-represented: about 3.4% of the library has one in this group of screens. The call rests on the fitted dose curve; in most records, active means well fitted curve in the direction sought with a large enough effect; inconclusive means small, poorly fitted or top-dose-only effect, or another doubt; inactive means no such curve, though single readings can be large; an effect the other way counts as inactive or inconclusive. Potency means the concentration at half of the fitted maximal effect.

SMILES | VDR inhibitor | PKM2 act | GLS inhibitor | PLK1 PBD block | Mito fusion yeast | KAT2A inh
O=C(Nc1nc2cc3c(cc2s1)OCCO3)c1ccncc1 | u | 2.8% | -20.5% | 21.2µM* | 12.7% | -10.7%
CC1CCC(NC(=O)C2(C)Cc3ccccc3C(=O)N2Cc2ccc(Cl)cc2)CC1 (stereo not given) | -2.7% | x | -2.2% | x | x | -0.9%
COC(=O)CSc1nc(SC)nc2c1sc1nc(-c3ccco3)c3c(c12)CC(C)(C)OC3 | -4.6% | x | -22.1% | -11.3% | x | x
COc1ccccc1NS(=O)(=O)c1cccc(NC(=S)NCCN2CCOCC2)c1 | 8.2% | -0.5% | 5.2% | 23.8µM* | -3.7% | 1.9%
Cc1ccc(N2C(=O)c3ccccc3C2=O)cc1 | 10.0% | -0.8% | -0.9% | 8.5% | 5.8% | -15.1%
CC1=C(C(=O)O)N2C(=O)[C@@H](NC(=O)[C@@H](N)c3ccccc3)[C@@H]2SC1 | 0.6% | x | x | x | x | 7.5%[21.4 µM]
O=C(C(Br)=Cc1ccccc1)c1ccccc1 | 22.4µM* | x | 4.0% | u | x | x
CC(=O)c1c(C)[nH]c(C(=O)Nc2ccc(C)c(S(=O)(=O)Nc3ccc(C)cc3C)c2)c1C | -8.9% | 17.8µM* | -0.6% | -12.9% | 5.4% | -26.3%
CCc1nn(CC(=O)NC(C)CCc2ccccc2)c(=O)c2cc3occc3n12 (stereo not given) | u | x | 6.2% | 23.8µM* | 3.4% | 1.7%
Cc1cc(/C(N)=N/OC(=O)c2ccccc2Cl)no1 | 3.1% | -34.0% | -10.9% | 4.6% | -3.6% | -6.3%
O=[N+]([O-])c1ccc2oc(C(O)c3cccc(Cl)c3)cc2c1 (stereo not given) | -1.2% | x | -8.3% | -4.7% | 25.1µM* | -3.2%
COc1cc2nc(C3CCC3)nc(N3CCN(c4ccccn4)CC3)c2cc1OC | -14.4% | -3.8% | -3.8% | 3.0% | x | -5.5%
C=CCNC(=O)c1sc(=S)n(-c2ccc(C(=O)OCC)cc2)c1N | u | -2.3% | -2.1% | 21.2µM* | 1.2% | -8.0%
COc1ccc(Oc2ncc3ncc(=O)n(Cc4ccc(F)cc4)c3n2)cc1 | -5.8% | x | x | x | x | -11.0%
CCOc1cc(C2CC(=O)N3CN(C4CCCCC4)CSC3=C2C#N)ccc1O (stereo not given) | u | -0.4% | 14.0% | 10.6µM* | 6.2% | -11.7%
O=C(O)c1ccc(COc2ccccc2/C=C2\NC(=O)N(Cc3ccc(F)cc3)C2=O)cc1 | -3.8% | -2.1% | 4.2% | 67µM* | 5.7% | -11.3%
O=C(NC(=S)N(Cc1ccccc1)c1ccccn1)C1CC1 | -18.9% | -4.3% | 8.4% | 21.2µM* | 1.3% | 1.8%
COC1=C(OC)C(=O)C(CC=C(C)CCC=C(C)CCC=C(C)CCC=C(C)CCC=C(C)CCC=C(C)CCC=C(C)CCC=C(C)CCC=C(C)CCC=C(C)C)=C(C)C1=O | x | x | -1.6% | x | x | x
COc1cccc(C2=NOC(C(=O)NCc3ccccn3)C2)c1 (stereo not given) | 7.4% | 0.1% | 4.2% | 0.1% | -4.5% | -6.1%
Oc1cc(CNC2CCCCC2)c(O)cc1CNC1CCCCC1 | -14.8% | x | u | 5.32µM* | x | x
Cc1cc(C(=O)Nc2ccc([N+](=O)[O-])cn2)cs1 | -15.9% | -8.8% | 0.6% | -4.4% | 1.8% | -13.6%
CCN(CC)C(=S)S | u | x | 2.3% | x | x | -16.0%
COc1cc(C(O)c2nc(-c3csc4ccccc34)cs2)ccc1F (stereo not given) | x | x | 3.5% | -0.7% | x | x
Cc1ccc(C)n1-c1ccc(N(C)C)cc1 | u | 3.1% | 12.6µM* | -22.4% | 6.0% | -2.9%
O/N=C/c1ccccc1Oc1ccc(Cl)cc1 | u | -1.9% | u | 8.44µM* | 3.2% | -10.4%
SMILES | VDR inhibitor | PKM2 act | GLS inhibitor | PLK1 PBD block | Mito fusion yeast | KAT2A inh
O=C(CN1C(=O)CSc2ccc(S(=O)(=O)N3CCOCC3)cc21)NCCCN1CCc2ccccc2C1 | -11.4% | 3.2% | -7.7% | -14.1% | -4.9% | -3.4%
O=C1c2ccccc2C(=O)C12OC2c1ccc(Cl)cc1Cl (stereo not given) | 89.1µM* | -3.4% | -2.6% | -27.0% | -22.0% | 1.6%
CCC/C(O)=C1\C(=O)CC(C)(C)CC1=Nc1ccccc1O | 79.4µM* | -0.1% | -11.3% | 13.4µM* | 16.8% | 2.1%
COc1ccc2nc(Cl)c(C3CC(c4ccco4)=NN3C(=O)CCCC(=O)O)cc2c1 (stereo not given) | -0.2% | 22.4µM* | 0.0% | -9.4% | 3.9% | u
CC(C)C[C@H](NC(=O)N1CCn2c1nc1ccccc12)C(=O)NCC1CCCO1 (stereo not given in full) | 4.5% | x | -4.7% | -6.4% | 4.2% | -6.0%
CC(C)C(=O)OCc1cn(-c2ccc(Cl)c(Cl)c2)nn1 | -9.7% | -7.3% | 10.3% | 21.2µM* | 2.4% | -0.2%
Cc1cc(/C=N/n2cnnc2)c(C)n1-c1ccccc1 | 3.9% | -0.4% | -2.7% | 0.2% | 2.3% | -2.5%
COC1=C2C[C@@H](C)C[C@H](OC)[C@H](O)[C@@H](C)/C=C(\C)[C@H](OC(N)=O)[C@@H](OC)/C=C\C=C(/C)C(=O)NC(=CC1=O)C2=O | u | x | x | x | x | -25.4%
CCCN1C(=O)/C(=C/c2ccncc2)SC1=S | u | -1.6% | 5.9% | -16.9% | 12.6% | 2.8%
CC(=O)n1cc(N(C(=O)CCl)c2ccc([N+](=O)[O-])cc2)c2ccccc21 | 22.4µM* | 2.3% | -12.1% | -24.0% | -7.5% | -3.2%
O=C(CSc1ccc(F)cc1)N1CCN(S(=O)(=O)c2ccccc2)CC1 | -5.5% | 3.16µM* | 0.8% | -18.1% | 14.7% | -4.1%
COc1ccc(NC(=O)N2CCN(S(C)(=O)=O)CC2)cc1 | u | 0.2% | 30.8% | 26.7µM* | 1.0% | -19.3%
CCN(CC)S(=O)(=O)c1cccc(-c2n[nH]c(=S)n2/N=C/c2ccc(Br)cc2)c1 | -24.0% | 0.6% | -16.0% | 21.2µM* | -1.0% | -13.8%
CCn1c(CCC(=O)O)nc2cc(S(=O)(=O)N(C)C)ccc21 | 4.2% | -0.5% | 0.0% | -3.8% | 3.7% | -3.7%
FC(F)Oc1ccc(NC(=S)Nn2cnnc2)cc1 | u | -12.1% | -6.4% | 6.7µM* | -0.7% | -15.7%
Cc1ccc(C)c(NC(=O)CN(C)C(=O)c2cc(C3CC3)nn2-c2ccccc2)c1 | -2.3% | x | -5.6% | 2.3% | x | -0.5%
CCOC(=O)c1ccc(NC(=O)c2ncn3c2C(=O)N[C@H](C)C3)cc1 | x | x | -1.5% | -2.2% | x | x
COc1ccc([C@H]2CC(=O)C=C(c3cccc(Br)c3)C2)cc1 | 9.9% | x | 5.1% | -2.9% | u | -2.1%
CCOc1ccc(NC(=O)C2CCCN(S(=O)(=O)c3ccc4[nH]c(=O)ccc4c3)C2)cc1 (stereo not given) | -20.0% | x | 1.4% | 26.7µM* | 0.1% | -7.8%
O=C(O)COc1ccccc1/C=C1\C(=O)Nc2ccc(Br)cc21 | u | x | -24.9% | -28.6% | -0.5% | -5.5%
O=C(c1cccn(Cc2ccc(C(F)(F)F)cc2)c1=O)N1CCOCC1 | -3.2% | 0.5% | 2.9% | 26.7µM* | -4.8% | -8.3%
CN1C/C(=C/c2ccc(B(O)O)cc2)C(=O)/C(=C/c2ccc(B(O)O)cc2)C1 | 4.47µM* | x | x | x | x | -18.1%
COc1ccc(-c2nc3oc4cc(OC)ccc4c(=O)c3c(=O)n2Cc2ccco2)cc1 | -10.4% | u | 0.0% | -16.6% | 10.3% | -17.2%
